Screening data: PubChem, several laboratories
The list is not random: actives were taken first. Their share in the collection is about 1.9%.
ZTA DNA inh – ZTA (EBV) inhibition in EBNA-1 counter-screen. P03206. ZTA-DNA binding, fluorescence polarization. inhibition, % at 11 µM. actives 0.15% (n = 320,000); in the data active = inhibition above about 33%
Target sequence (P03206 whole entry, looked up): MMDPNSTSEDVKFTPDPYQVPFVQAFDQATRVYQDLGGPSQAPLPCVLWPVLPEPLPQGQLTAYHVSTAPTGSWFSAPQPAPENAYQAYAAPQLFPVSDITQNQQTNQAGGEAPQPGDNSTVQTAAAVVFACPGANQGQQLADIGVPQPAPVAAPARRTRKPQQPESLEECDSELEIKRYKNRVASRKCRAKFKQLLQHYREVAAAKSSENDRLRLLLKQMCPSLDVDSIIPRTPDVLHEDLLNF
aDG glyco up – increases alpha dystroglycan glycosylation; activation, % at 10 µM; Pro5-aDG cells, alpha-DG glycosylation AlphaScreen (IIH6); 0% Pro5, 100% B10-LARGE cell signal; actives 0.22% (n = 360,000);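 active = activation of at least 8% versus controls, or a plate z-score of at least 8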;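 note: Pro5 are CHO cells carrying HIG-tagged alpha-DG that lacks glycosylation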
PG9 binder – small molecules binding HIV-1 gp120 antibody PG9 | TR-FRET gp120-PG9 antibody binding | inhibition, % at 6.7 µM | actives 0.43% (n = 360,000) | AID 624416; in the data active = inhibition above about 8.5%
NCF1 inh – inhibitors of human p47phox binding | inhibition, % at 24.7 µM | actives 0.53% (n = 220,000) | P14598 | p47phox/p22phox peptide binding, fluorescence polarization, 2 h;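 active = inhibition above about 30%, limit read from the data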
Target sequence (P14598 whole entry, looked up): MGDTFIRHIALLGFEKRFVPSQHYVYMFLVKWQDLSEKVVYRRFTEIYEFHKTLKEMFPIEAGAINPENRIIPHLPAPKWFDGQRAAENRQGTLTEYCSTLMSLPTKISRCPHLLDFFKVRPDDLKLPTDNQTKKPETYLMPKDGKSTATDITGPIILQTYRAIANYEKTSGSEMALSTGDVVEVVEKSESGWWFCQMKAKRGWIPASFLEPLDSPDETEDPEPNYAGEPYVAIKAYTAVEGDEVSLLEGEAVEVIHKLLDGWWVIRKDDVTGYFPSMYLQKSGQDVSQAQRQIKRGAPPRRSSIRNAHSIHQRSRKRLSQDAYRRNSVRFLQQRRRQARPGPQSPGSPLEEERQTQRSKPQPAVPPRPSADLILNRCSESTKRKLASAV
EBNA-1 inh – blocks EBNA-1 binding to DNA. inhibition, % at 14.8 µM. EBNA-1 DNA binding, fluorescence polarization. AID 1950. actives 0.34% (n = 300,000); in the data active = inhibition above about 28%
Rev-erbA mod – Rev-erb alpha (human) modulation. P20393. Rev-erbα–FITC-DNA binding, fluorescence polarization, 90 min. activity, % at 10 µM. actives 0.79% (n = 370,000). AID 1259318;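 active = activity above about 14%, limit read from the data; passing the limit was not always enough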
EBNA-1 confirm – EBNA-1 (EBV) inhibition, confirmation. inhibition, % at 14.8 µM. shares compounds with EBNA-1 inh. Recombinant EBNA-1 DBD, Cy5-DNA fluorescence polarization. AID 2292. actives 35% (n = 830);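 active = mean inhibition across replicates above a set limit taken from the earlier primary screen, cut at about 28% in these data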
ZTA DNA inh trip – blocks Epstein-Barr virus ZTA in triplicate, EBNA-1 counter-screen; inhibition, % at 11.1 µM; shares compounds with EBNA-1 inh; Zta-ZRE DNA binding, Cy5 fluorescence polarization; 830 tested, under 10 active;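 active = mean inhibition over triplicates above a set limit taken from the primary EBNA-1 screen, cut at about 37% in these data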;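 note: purified full length Zta protein with Cy5 labeled ZRE DNA probe; inhibitors lower polarization by freeing the labeled DNA probe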
A number is an active result.

For O=C(c1cccc(-c2ccc(O)cc2)c1)N1CCN(c2ccc(F)cc2)CC1 the results were ZTA DNA inh inactive, aDG glyco up inactive, PG9 binder inactive, NCF1 inh inactive, EBNA-1 inh 40, Rev-erbA mod inactive, EBNA-1 confirm inactive and ZTA DNA inh trip inactive.
Screening Cc1ccccc1NC(=O)Cn1c(=O)n(Cc2ccccc2)c(=O)c2c(C)c(C)sc21 returned ZTA DNA inh inactive, aDG glyco up inactive, PG9 binder inactive, NCF1 inh inactive, EBNA-1 inh 37, Rev-erbA mod inactive, EBNA-1 confirm inactive and ZTA DNA inh trip inactive.
CC(C)C(=O)Nc1ccc(C(=O)NNC(=O)CCCOc2ccc(Cl)cc2Cl)cc1 was read as ZTA DNA inh inactive, aDG glyco up inactive, PG9 binder inactive, NCF1 inh inactive, EBNA-1 inh 36, Rev-erbA mod inactive, EBNA-1 confirm inactive and ZTA DNA inh trip inactive.
Cc1ccc2c(c1)[nH]c1c(=O)n(Cc3ccco3)cnc12 was read as ZTA DNA inh inactive, aDG glyco up inactive, PG9 binder inactive, NCF1 inh inactive, EBNA-1 inh 70, Rev-erbA mod inactive, EBNA-1 confirm 37 and ZTA DNA inh trip inactive.
O=C(NCCC1=CCCCC1)C1CCC(CNc2nc(=S)[nH]c3ccccc23)CC1 (stereo not given) was read as ZTA DNA inh inactive, aDG glyco up inactive, PG9 binder inactive, NCF1 inh inactive, EBNA-1 inh 32, Rev-erbA mod inactive, EBNA-1 confirm inactive and ZTA DNA inh trip inactive.
O=C(CN1C(=O)c2ccccc2C1=O)NCC(=O)OCC(=O)c1ccc(Cl)cc1 was read as ZTA DNA inh inactive, aDG glyco up inactive, PG9 binder inactive, NCF1 inh inactive, EBNA-1 inh inactive and Rev-erbA mod inactive.
C[C@H](CO)N1C[C@H](C)[C@@H](CN(C)Cc2ccccc2)Oc2c(NS(=O)(=O)c3ccccc3)cccc2C1=O was read as aDG glyco up inactive, PG9 binder inactive and Rev-erbA mod inactive.
For O=C(NC1CCCCN(Cc2cccc(C(F)(F)F)c2)C1=O)c1c(F)cccc1F (stereo not given) the results were Rev-erbA mod inactive.
`O=C(/C(=N/N=C/c1ccc(O)c(O)c1O)c1ccccc1)c1ccccc1` gave ZTA DNA inh inactive, aDG glyco up inactive, PG9 binder inactive, NCF1 inh inactive, EBNA-1 inh 39, Rev-erbA mod inactive, EBNA-1 confirm inactive and ZTA DNA inh trip inactive.
Screening O=C(NCc1ccccc1Cl)C1CCC(CNS(=O)(=O)c2cccc3cccnc23)CC1 (stereo not given) returned Rev-erbA mod inactive.
For Cc1ccc(OCc2nnc(SCC(=O)c3ccc(-c4ccccc4)cc3)n2Cc2ccco2)cc1 the results were Rev-erbA mod inactive.
CN(C)c1ccc(C(C(=O)NCC2CCCO2)N(C(=O)c2snc(C(N)=O)c2N)c2ccc3c(c2)OCO3)cc1 (stereo not given) was read as ZTA DNA inh inactive, aDG glyco up inactive, PG9 binder inactive, EBNA-1 inh inactive and Rev-erbA mod inactive.
Screening COC(=O)C1CN(Cc2cn(Cc3ccccc3)nn2)CCS(=O)(=O)N1Cc1ccc(OC)cc1 (stereo not given) returned Rev-erbA mod inactive.
Screening COC(=O)[C@H](C)N(Cc1cn(Cc2ccccc2)nn1)S(=O)(=O)c1ccccc1Br returned Rev-erbA mod inactive.
`Cc1ccc(C(=O)COC(=O)CNC(=O)c2ccc(N3C(=O)c4ccccc4C3=O)cc2)cc1C` gave ZTA DNA inh inactive, aDG glyco up inactive, PG9 binder inactive, NCF1 inh inactive, EBNA-1 inh 29, Rev-erbA mod inactive, EBNA-1 confirm inactive and ZTA DNA inh trip inactive.
COc1ccc2c(c1)c(=O)oc1cc(O)ccc12 was read as ZTA DNA inh inactive, aDG glyco up inactive, PG9 binder inactive, NCF1 inh inactive, EBNA-1 inh inactive and Rev-erbA mod inactive.
For COc1ccc(/C=C/c2cccc[n+]2C)c(O)c1 the results were ZTA DNA inh inactive, aDG glyco up inactive, PG9 binder inactive, EBNA-1 inh inactive and Rev-erbA mod inactive.
`O=C(Nc1ccccc1F)c1cc2c(s1)-c1ccccc1S(=O)(=O)C2` gave ZTA DNA inh inactive, aDG glyco up inactive, PG9 binder inactive, NCF1 inh inactive, EBNA-1 inh 53, Rev-erbA mod inactive, EBNA-1 confirm 57 and ZTA DNA inh trip inactive.
Screening COc1ccccc1N1CCN(c2ccc([N+](=O)[O-])cc2Cl)CC1 returned ZTA DNA inh inactive, aDG glyco up inactive, PG9 binder inactive, NCF1 inh inactive, EBNA-1 inh 38, Rev-erbA mod inactive, EBNA-1 confirm inactive and ZTA DNA inh trip inactive.
CCN(CC)S(=O)(=O)c1cc(NC(=O)CSc2nc3c(cc2C#N)C(=O)CC(C)(C)C3)ccc1C was read as ZTA DNA inh inactive, aDG glyco up inactive, PG9 binder inactive, NCF1 inh inactive, EBNA-1 inh 32, Rev-erbA mod inactive, EBNA-1 confirm inactive and ZTA DNA inh trip inactive.
N#C/C(=C\c1ccc(-c2ccccc2C(=O)O)o1)c1nc2ccccc2[nH]1 was read as ZTA DNA inh inactive, aDG glyco up inactive, PG9 binder inactive, EBNA-1 inh inactive and Rev-erbA mod inactive.
`Cc1ccc2c(COC(=O)CNS(=O)(=O)c3ccccc3)cc(=O)oc2c1` gave aDG glyco up inactive, PG9 binder inactive and Rev-erbA mod inactive.
CN1[C@H](Cc2ccccc2)COc2cccc(N3CCCC3)c2S1(=O)=O was read as Rev-erbA mod inactive.
`COc1ccc(CNC(=S)OC2CCC23CCC(c2ccccc2)CC3)cc1` (stereo not given) gave Rev-erbA mod inactive.
Screening O=S(=O)(NCc1ccccc1)c1ccc(S(=O)(=O)N(Cc2cccs2)CC2CCCO2)cc1 (stereo not given) returned ZTA DNA inh inactive, aDG glyco up inactive, PG9 binder inactive, NCF1 inh inactive, EBNA-1 inh 35, Rev-erbA mod inactive, EBNA-1 confirm inactive and ZTA DNA inh trip inactive.
For CCc1c(C)sc2nc(SCC(=O)Nc3cc(C)on3)n(CCOC)c(=O)c12 the results were ZTA DNA inh inactive, aDG glyco up inactive, PG9 binder inactive, NCF1 inh inactive, EBNA-1 inh 34, Rev-erbA mod inactive, EBNA-1 confirm inactive and ZTA DNA inh trip inactive.
O=C(CNC(=O)c1ccco1)NCC(=O)OCc1ccc(C(=O)Oc2ccc(Cl)cc2)cc1 was read as ZTA DNA inh inactive, aDG glyco up inactive, PG9 binder inactive, NCF1 inh inactive, EBNA-1 inh 89, Rev-erbA mod inactive, EBNA-1 confirm inactive and ZTA DNA inh trip inactive.
Screening COc1ccc2nc(SCC(=O)N3CCN(c4ccc(F)cc4)CC3)c(C#N)cc2c1 returned ZTA DNA inh inactive, aDG glyco up inactive, PG9 binder inactive, NCF1 inh inactive, EBNA-1 inh inactive and Rev-erbA mod inactive.
